In the library only some 3.6% were active in any assay of this set; here they are far more common.
B2AR arrestin ag – qHTS assay of beta-arrestin-biased ligands of beta2-adrenergic receptor: NCGC Sytravon Library Screen; HTLA Tango cells, beta-arrestin recruitment, luciferase luminescence, 18 h; Beta-2 adrenergic receptor (Homo sapiens), P07550; AID 1347077, 2019; 44,000 tested, under 10 active; Potency, µM (highest dose often 46.1 µM), actives largely listed as activators;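 also: potency is read from the fitted curve at half-maximal effect; 0% = DMSO and full agonism = EC100 isoproterenol or metaproterenol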
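First, Tango cells carrying beta2-AR and beta-arrestin fusions received compound up to 46 microM. After 18 hr at 37 degrees C, luciferase substrate was added for 15 minutes, then luminescence gave %Activity for curve fitting.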
GALC G270D up – A Novel Cell-Based Assay to Identify Small Molecules for B -Galactocerebrosidase | AID 1159614, 2016 | 0.1% of 45,000 active | Potency, µM (series often up to 57.5 µM), usual class: activators | P54803 | 145M-Twi-hGALC-G270D cells (Twitcher mouse brain line with human GALC G270D), HMU-beta-Gal fluorescence, 48 h; also: potency is read from the fitted curve at half-maximal effect; 0% is about no effect; nearly all actives have a fitted effect of over 65% in size
Target sequence (P54803 whole entry G286D): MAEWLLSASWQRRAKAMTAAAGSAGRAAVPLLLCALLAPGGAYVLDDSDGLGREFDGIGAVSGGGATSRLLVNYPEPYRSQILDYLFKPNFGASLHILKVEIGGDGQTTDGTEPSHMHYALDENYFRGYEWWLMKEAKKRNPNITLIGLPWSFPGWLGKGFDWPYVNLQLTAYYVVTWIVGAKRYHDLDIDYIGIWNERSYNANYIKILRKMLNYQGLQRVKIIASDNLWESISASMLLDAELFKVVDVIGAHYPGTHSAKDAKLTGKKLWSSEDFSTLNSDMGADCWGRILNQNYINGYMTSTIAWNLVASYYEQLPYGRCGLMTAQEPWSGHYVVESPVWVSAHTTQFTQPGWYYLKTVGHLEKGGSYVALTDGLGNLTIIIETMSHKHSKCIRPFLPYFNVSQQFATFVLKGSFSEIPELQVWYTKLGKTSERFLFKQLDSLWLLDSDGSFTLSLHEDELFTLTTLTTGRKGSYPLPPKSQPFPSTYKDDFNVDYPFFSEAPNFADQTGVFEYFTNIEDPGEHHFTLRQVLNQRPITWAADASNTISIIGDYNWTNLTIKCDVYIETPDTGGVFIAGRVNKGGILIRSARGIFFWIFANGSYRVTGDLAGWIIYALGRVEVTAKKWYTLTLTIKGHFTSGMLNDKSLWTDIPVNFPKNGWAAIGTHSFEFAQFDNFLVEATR
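Brain-derived Twitcher mouse 145M-Twi cells stably expressing human GALC-G270D or wild-type GALC, treated live, then residual GALC activity read by fluorescence of HMU-b-Gal substrate (0.1 mM final) in citrate-phosphate buffer pH 5.2 with sodium taurocholate. Signal increase indicates enhancement.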
DRV1 agonist – qHTS for Agonists of Human Resolvin D1 Receptor DRV1; 2.5% of 48,000 active; AID 1346428, 2018; Probable G-protein coupled receptor 32 (Homo sapiens), O75388; activation, % at 76.9 µM; CHO-K1 GPR32 beta-arrestin PathHunter luminescence, 90 min; zero percent set by DMSO-only wells;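 active = activation of at least 60% and not above a set upper limit, about 1 call in 100 departs from these limits; inconclusive = activation of 40% to 60%, or above that upper limit; inactive = activation under 40%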; also: 0% is about no effect
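Agonism was scored as beta-arrestin recruitment to ProLink-fused GPR32 in stably transfected CHO-K1 cells, giving a chemiluminescent beta-Gal signal; compounds were incubated 90 min at 37 °C.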
GALK inhibitor – qHTS Assay for Inhibitors of Human Galactokinase (GALK): NCGC Sytravon Library Screen; P51570; recombinant GALK, Kinase-Glo ATP luminescence, 1 h; Potency, µM (highest dose often 57.5 µM), inactives show at the top dose activity, negative = inhibition, hits mostly inhibitors; 44,000 tested, under 10 active;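 also: plate controls were full GALK reaction for no effect and reaction lacking GALK for full effect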
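5 nM GALK with 35 µM ATP and 100 µM galactose in HEPES pH 8.0, MgCl2, NaCl, DTT, BSA; 1 h RT reaction, remaining ATP detected by Kinase-Glo Plus luminescence after 10 min; qHTS concentration series.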
NTMT1 inh – Primary qHTS for Inhibitors of N-terminal methyltransferase 1 (NTMT1): MTaseGlo Assay; N-terminal Xaa-Pro-Lys N-methyltransferase 1 (Homo sapiens), Q9BV86; NTMT1 MTase-Glo SAH luminescence, purified enzyme; Potency, µM (series often up to 114 µM), for the others: top-dose activity change, negative = inhibition, usual class: inhibitors; 2.5% of 59,000 active;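 also: potency is read from the fitted curve at half-maximal effect; plate controls were DMSO vehicle for no effect and no enzyme for full effect; nearly all actives have a fitted effect of over 65% in size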
Sfp qHTS opt – qHTS Assay for Inhibitos of Bacillus subtilis Sfp phosphopantetheinyl transferase (PPTase): Chemistry Optimization Followup; 78% of 230 active; shares compounds with NTMT1 inh; purified Sfp PPTase enzyme activity, qHTS; Potency, µM (highest dose often 114 µM), without a hit: at the top dose activity change, negative = inhibition, most hits filed as inhibitors
Bsub HM489 growth – qHTS for Inhibitos of Bacillus subtilis Sfp phosphopantetheinyl transferase (PPTase): Chemistry Optimization Followup in B. Subtilis HM489 | Potency, µM (top dose mostly 114 µM), for inactives: top-dose activity change, negative = inhibition, hits mostly inhibitors | B. subtilis HM489 (acpS-) growth, BacTiter-Glo, 5 h | 50% of 220 active | shares compounds with NTMT1 inh | AID 540353, 2011
Sfp PPTase gel – Gel-Based Assay for Inhibitos of Bacillus subtilis Sfp phosphopantetheinyl transferase (PPTase): Chemistry Optimization Followup. shares compounds with NTMT1 inh. purified Sfp PPTase, gel-based product detection. Potency, µM (titrated, usually from 250 µM), without a hit: at the top dose activity change, negative = inhibition, usual class: inhibitors. 54% of 220 active. AID 540355, 2011
Sfp inh SAR2 – qHTS Assay for Inhibitors of Bacillus subtilis Sfp phosphopantetheinyl transferase (PPTase): SAR Round 2; shares compounds with NTMT1 inh; purified Sfp enzyme, PPTase activity, qHTS; Potency, µM (titrated, usually from 57.1 µM), without a hit: at the top dose activity change, negative = inhibition, actives largely listed as inhibitors; 87% of 230 active; AID 602370, 2012
HSD17B4 counter – Extended Characterization of HPGD Inhibitors: Counterscreen Against HSD17b4. shares compounds with NTMT1 inh. purified HSD17B4, estradiol/NAD+, NADH fluorescence. Potency, µM (titrated, usually from 57.1 µM), without a hit: at the top dose activity change, negative = inhibition, hits mostly inhibitors. 10% of 230 active
ALDH1A1 inh – Extended Characterization of HPGD Inhibitors: Counterscreen Against ALDH1A1 | recombinant ALDH1A1, NADH fluorescence, propionaldehyde/NAD+ | Potency, µM (series often up to 57.1 µM), for the others: at the highest dose activity change, negative = inhibition, most hits filed as inhibitors | 93% of 230 active | shares compounds with NTMT1 inh
NNMT counter – Counterscreen qHTS for Inhibitors of N-terminal methyltransferase 1 (NTMT1): NNMT MTaseGlo assay | NNMT MTase-Glo luminescence, SAH detection | AID 1645878, 2021 | Potency, µM (series often up to 57.1 µM), for the others: at the top dose activity, negative = inhibition, most hits filed as inhibitors | shares compounds with NTMT1 inh | 10% of 120 active
* = called active by the depositor; [ ] = remark or other dose. Unless noted, calls follow the shape of the dose curve; as a rule, active = well fitted curve in the direction sought with a large enough effect; inconclusive = small, poorly fitted or top-dose-only effect, or another doubt; inactive = no such curve, though single readings can be large; an effect the other way counts as inactive or inconclusive.

`COc1cc2c(NC3CCN(C(C)C)CC3)nc(N3CCC(F)(F)CC3)nc2cc1OCCCN1CCCC1` gave NTMT1 inh -23.9%[57.5 µM].
`O=C([C@H](Cc1ccc(O[S+](=O)([O-])c2cccnc2)cc1)N[S+](=O)([O-])c1cccc2cnccc12)N1CCN(c2ccccc2)CC1` gave NTMT1 inh 12.3%.
`COc1ccc(NS(=O)(=O)c2ccc3[nH]c4c(c3c2)CCCC4)c(OC)c1` gave B2AR arrestin ag inactive, GALC G270D up inactive, DRV1 agonist 14.7, GALK inhibitor 0.6% and NTMT1 inh -24.7%.
Cc1cccc(NC(=S)N2CCN(c3cccc(C(F)(F)F)c3)CC2)c1 was read as Sfp qHTS opt 4.0%, Bsub HM489 growth 14.8%, Sfp PPTase gel 0.9%, Sfp inh SAR2 -19.8%, HSD17B4 counter inconclusive and ALDH1A1 inh 1.52µM*.
`Cc1cc(C)nc(NC(=S)N2CCN(Cc3cccc4ccccc34)CC2)c1` gave NTMT1 inh inconclusive, Sfp qHTS opt 4.69µM*, Bsub HM489 growth inconclusive, Sfp PPTase gel 10µM*, Sfp inh SAR2 8.13µM*, HSD17B4 counter -10.8% and ALDH1A1 inh 21.5µM*.
`N#Cc1c(-c2ccccc2C(F)(F)F)nc2ccccc2c1NCc1ccc(-c2cccnc2)cc1` gave NTMT1 inh 27.8%.
Screening CCOc1ccc(Nc2nc(-c3c(C)nc4ccccn34)cs2)cc1 returned NTMT1 inh -9.4% and NNMT counter inconclusive.
O=C(NCC1CCCO1)c1c[nH]c2ccc(S(=O)(=O)Nc3ccc(F)cc3F)cc2c1=O (stereo not given) was read as B2AR arrestin ag inactive, GALC G270D up inactive, DRV1 agonist -1.2, GALK inhibitor 1.2% and NTMT1 inh -1.3%.
`C=Cc1cc(O)cc2nc(-c3ccc(O)c(F)c3)oc12` gave NTMT1 inh 12.6µM* and NNMT counter inconclusive.
For Cc1cc(C)nc(NC(=S)N2CCN(Cc3cccc(C(F)(F)F)c3)CC2)c1 the results were Sfp qHTS opt 6.63µM*, Bsub HM489 growth inconclusive, Sfp PPTase gel inconclusive, Sfp inh SAR2 11.5µM*, HSD17B4 counter -15.1% and ALDH1A1 inh 12.1µM*.
N#C/C(=C\c1ccc(-c2ccc(Cl)c(C(=O)O)c2)o1)c1nc2ccccc2[nH]1 was read as B2AR arrestin ag inactive, GALC G270D up inactive, DRV1 agonist -0.7, GALK inhibitor 0.2% and NTMT1 inh inconclusive.
For O=C(Cc1c(F)cccc1F)Nc1cc(OCc2ccc(Cl)cc2)ccn1 the results were NTMT1 inh 1.1%[57.5 µM] and NNMT counter inconclusive.
`CC(=O)NCC(=O)N1[C@@H]2CC[C@H]1c1ccc(Nc3ncc(C(F)(F)F)c(NC4CCC4)n3)cc12` gave NTMT1 inh -4.2%.
For CN(C)c1nc(NC2CCC(NCCc3ccc(Br)cc3OC(F)(F)F)CC2)nc2ccccc12 (stereo not given) the results were NTMT1 inh 35.5µM* and NNMT counter 22.4µM*.
`O=C(Nc1ccc(S(=O)(=O)Nc2nccs2)cc1)c1cccc2ccccc12` gave NTMT1 inh -7.1%.

Screening results as filed in PubChem.
